Assay outcomes from PubChem.
Most compounds without a hit are left out; they make up all but 10% or so of the library.
GPT2 inhibitor: GPT2 alanine aminotransferase inhibition; Q8TD30; Recombinant GPT2, coupled pyruvate oxidase/HRP Amplex Red fluorescence; Potency, µM (titrated, usually from 57.7 µM), hits mostly inhibitors; actives 0.25% (n = 100,000); further: nearly all actives have a fitted effect of over 60% in size
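Inhibition is scored from Amplex Red fluorescence generated when pyruvate oxidase and HRP act on pyruvate released by GPT2. Reactions contain 10ng/uL enzyme, 250uM a-KG and 2mM L-alanine and run 30 min at room temperature.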
3T3 cytotox: kills NIH 3T3 cells; AID 1345082; Potency, µM (top dose mostly 96.7 µM), hits mostly inhibitors; actives 4.3% (n = 94,000); NIH 3T3 viability, CellTiter-Glo ATP luminescence, 48-72 h; further: nearly all actives have a fitted effect of over 55% in size
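Luminescent ATP readout (CellTiter-Glo, 10 min RT) after 48 or 72 hr compound exposure of NIH 3T3 cells seeded at 400 cells/well in 1536-well format; quantitative HTS.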
hNpr1 antagonist: antagonists of human natriuretic peptide receptor Npr1; P16066; HEK293 hNpr1 GloSensor cGMP, ANP-stimulated luminescence; Potency, µM (doses to about 46.3 µM), actives largely listed as inhibitors; actives 1.6% (n = 76,000); AID 1347048; calls by dose curve; further: nearly all actives have a fitted effect of over 60% in size
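Compound pre-incubated 30 min at room temperature on GloSensor-loaded HEK293 cells stably carrying hNpr1 and the pGS-40F cGMP biosensor. Stimulation uses hNppA at 0.1 nM final; luminescence is taken at baseline and 20 min post-agonist.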
HEK293 tox: cytotoxic compounds in HEK 293 cells. HEK 293 viability, ATP luminescence (CellTiter-Glo), 48-72 h. Potency, µM (doses to about 115 µM), usual class: inhibitors. actives 6.6% (n = 94,000). AID 1345083; further: nearly all actives have a fitted effect of over 60% in size
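250 HEK 293 cells/well; compound by pintool; incubated 48 or 72 hr at 37 degree Celsius; CellTiter-Glo added, 10 min RT, luminescence imaged.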
FLuc inh: blocks purified firefly luciferase enzyme activity. purified P. pyralis luciferase, luminescence, biochemical. Potency, µM (top dose mostly 115 µM), actives largely listed as inhibitors. actives 2.5% (n = 76,000). AID 1347043; further: nearly all actives have a fitted effect of over 65% in size
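Purified 10nM P. pyralis luciferase with 10uM D-luciferin and 10uM ATP in 50mM Tris acetate pH 7.5, 10mM Mg acetate, 0.01% Tween-20, 0.05% BSA. qHTS titration; luminescence read by CCD imager.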
Npr1 antag conf: hNpr1 antagonism, confirmation assay; Potency, µM (highest dose often 57.6 µM), most hits filed as inhibitors; actives 76% (n = 1,400); shares compounds with hNpr1 antagonist; HEK293 hNpr1 cGMP GloSensor luminescence, ANP-stimulated; AID 1347044; calls by dose curve; further: nearly all actives have a fitted effect of over 70% in size
NPR2 antag: hNpr2 antagonism, selectivity versus Npr1; Potency, µM (titrated, usually from 57.6 µM), hits mostly inhibitors; actives 67% (n = 1,400); AID 1347046; shares compounds with hNpr1 antagonist; HEK293 hNpr2 GloSensor cGMP luminescence, CNP-stimulated; calls by dose curve; further: nearly all actives have a fitted effect of over 70% in size
FLuc counter: counter-screen for Npr1 antagonists: firefly luciferase inhibitors; actives 0.7% (n = 1,400); AID 1347047; purified FLuc enzyme, luminescence, Km substrate; Potency, µM (doses to about 57.6 µM), hits mostly inhibitors; shares compounds with hNpr1 antagonist
GloSensor cGMP: counter-screen for Npr1 antagonists: GloSensor control cell line; actives 69% (n = 1,400); HEK293 GloSensor cGMP, SNP-stimulated, luminescence; Potency, µM (series often up to 57.6 µM), hits mostly inhibitors; shares compounds with hNpr1 antagonist; AID 1347051; calls by dose curve; further: nearly all actives have a fitted effect of over 70% in size
Hits are given with their value; n = inactive; u = inconclusive; x = no result shown. Unless noted, the call rests on the fitted dose curve; in most records, active means well fitted curve in the direction sought with a large enough effect; inconclusive means small, poorly fitted or top-dose-only effect, or another doubt; inactive means no such curve, though single readings can be large; an effect the other way counts as inactive or inconclusive.

SMILES	GPT2 inhibitor	3T3 cytotox	hNpr1 antagonist	HEK293 tox	FLuc inh	Npr1 antag conf	NPR2 antag	FLuc counter	GloSensor cGMP
CN(C)c1ccc(CN2CCn3c(nn(-c4ccc([N+](=O)[O-])cc4)c3=O)C2)cc1	n	u	11.2µM	31.6µM	n	17.2µM	19.3µM	n	13.7µM
CC(=O)NC1(C)CCN(Cc2cccc(Nc3ccccc3)c2)C1 (configuration not stated)	n	u	n	u	n	x	x	x	x
COc1cc(NC(=O)Cn2c(N(C)Cc3ccccc3)nc(C)cc2=O)cc(OC)c1OC	n	u	7.1µM	u	n	11µM	14µM	n	11µM
Cc1nc(N2CCC(C(=O)NC3CCCCCC3)CC2)cc(C(F)(F)F)n1	u	n	u	u	n	14µM	12µM	n	9.7µM
COCCCNC(=O)C1CCCN(c2nccc(Nc3ccccc3F)n2)C1 (configuration not stated)	n	u	x	u	x	x	x	x	x
CC(=O)NC[C@H]1O[C@H](Cc2cc(-c3ccc(F)cc3)on2)CC[C@@H]1O	n	n	u	n	u	x	x	x	x
COc1ccc(NC(=O)c2ccc3c(c2)OCCN(c2ccccc2)C3)cn1	n	u	u	u	n	x	x	x	x
COc1ccc(-c2cc(N3CCC(NC(=O)c4cc(OC)c(OC)c(OC)c4)C3)n[nH]2)cc1 (configuration not stated)	n	n	n	u	n	x	x	x	x
CC1=NS(=O)(=O)N(Cc2ccccc2)C=C1C(=O)OCc1noc(-c2ccc(C)c(C)c2)n1	n	u	11.2µM	u	n	17.2µM	u	n	15.3µM
Cc1ccc(-c2c(C(=O)NCc3ccccc3)nc3sccn23)cc1	n	n	x	n	x	x	x	x	x
CN(C)C(=O)c1cc2c(s1)CCC(C(=O)N1CCN(c3cccc(Cl)c3)CC1)C2 (configuration not stated)	n	u	u	u	n	22µM	19µM	n	15µM
Cc1ncsc1C1N(C2CCN(C(=O)c3ccco3)CC2)C(=O)C12CCCC2 (configuration not stated)	n	n	x	n	x	x	x	x	x
Cc1ccc(Cn2c(C3CCN(C(=O)COc4cccc(C)c4)CC3)n[nH]c2=O)cc1	n	n	n	n	n	x	x	x	x
O=C1NC(=NC2CCCCC2)C2(CCN(Cc3ccsc3)CC2)N1c1cc(F)cc(F)c1	n	n	x	n	x	x	x	x	x
COc1cccc(-c2noc(CC3CCN(C(=O)c4ccc(OC)cc4C)CC3)n2)c1	n	u	3.5µM	u	n	3.4µM	4.8µM	n	2.7µM
CCc1noc(CC2CCOC3(CCN(S(=O)(=O)c4cccc(OC)c4)CC3)C2)n1 (configuration not stated)	n	u	15.8µM	u	n	21.7µM	21.7µM	n	19.3µM
CC(C)(C)OC(=O)N1CC(NCc2ccc(-c3ccc(OC(F)(F)F)cc3)cc2)C1	n	u	x	u	x	21.7µM	21.7µM	n	17.2µM
COc1ccc(CN2CCn3c(nn(-c4ccc([N+](=O)[O-])cc4)c3=O)C2)cc1	n	u	11.2µM	u	n	21.7µM	21.7µM	n	21.7µM
O=C(Cc1c[nH]c2ncc(-c3ccccc3)cc12)N1CCCC1	n	u	u	u	n	28µM	u	u	u
Fc1ccc(C2Cn3nnc(-c4nc(C5CCCCC5)no4)c3CO2)cc1 (configuration not stated)	n	n	u	n	n	12µM	9.7µM	n	n
CC(NC(=O)Cc1ccc(N(Cc2cccc(F)c2)C(=O)c2ccco2)cc1)c1ccccc1 (configuration not stated)	n	u	n	u	n	x	x	x	x
O=c1[nH]c(N2CCOCC2)nc2c1CCN(Cc1cc(F)c(F)cc1F)CC2	n	n	n	n	n	x	x	x	x
CCN1C(=O)C2(CCN(C(=O)c3c(C)noc3C)CC2)c2ccccc21	n	n	n	n	n	x	x	x	x
CCC1=C(C(=O)OC)C(c2ccccc2Cl)N2C(CC(=O)N(C)Cc3ccccc3)=CSC2=N1 (configuration not stated)	n	u	u	u	n	u	u	n	u
COc1cccc(C(=O)N2CCCN(c3cc(-c4ccc(Cl)cc4)[nH]n3)CC2)c1OC	u	u	11µM	u	n	19µM	17µM	n	15µM
SMILES	GPT2 inhibitor	3T3 cytotox	hNpr1 antagonist	HEK293 tox	FLuc inh	Npr1 antag conf	NPR2 antag	FLuc counter	GloSensor cGMP
COc1ccc(-c2cccc(C(=O)N3CCC(NC(=O)Cc4ccccc4)CC3)c2)nn1	x	u	x	n	x	x	x	x	x
O=C(NCCNC(=O)C1CC1)c1ccc(-c2cncnc2)cc1	x	n	x	n	x	x	x	x	x
Cc1cccc(NC(=O)N2CC3CN(C)CC(C2)O3)c1	n	n	n	n	n	x	x	x	x
COc1cccc(S(=O)(=O)N2CCC(n3cnnc3C(C)C)CC2)c1	n	u	u	n	n	u	u	n	u
COc1ccc(CN2C=C(C(=O)OCc3noc(-c4cccc(OC)c4)n3)C(C)=NS2(=O)=O)cc1	n	u	u	u	n	u	n	n	u
CC(C)C(=O)N1CCC2(CC1)CC(N(Cc1ccc(F)cc1)C1CC1)CCO2 (configuration not stated)	n	n	n	u	n	n	n	n	n
OCc1ccc(-c2cc3c(ccn3Cc3cccnc3)c(C3=CCOCC3)n2)cc1	n	u	n	u	n	x	x	x	x
Cc1cc(=O)n(CC(=O)Nc2ccc(Cl)cc2F)c(N(C)Cc2ccccc2)n1	n	n	13µM	u	n	24µM	u	n	u
O=C(c1cccnc1)N1CCCCCC1c1nnc(-c2ccccc2)o1 (configuration not stated)	n	n	x	n	x	x	x	x	x
CC1CCCN(C(=O)c2cc(-c3cnn(CCO)c3)nc3cc(Cl)ccc23)C1 (configuration not stated)	n	u	n	u	n	x	x	x	x
O=C(CC1CCCC1)N1CCC(Cc2nc(-c3ccc(F)cc3)no2)CC1	n	u	2.24µM	u	n	2.17µM	3.06µM	n	3.06µM
